From PubChem BioAssay
An excerpt weighted towards active compounds, which were near 3.1% of everything screened.
Beta apoptosis: blocks beta cell apoptosis. protection from apoptosis, % (test concentration not listed). AID 435005. 300,000 compounds, 0.8% hits. INS-1E cytokine-induced death, ATP luminescence, 48 h; percent of positive-control rescue, neutral wells zero;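 active means Every replicate reaches about 75%, or at least half do and their mean reaches it too, limit read from the data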;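 further: 0% = cytokine-treated negative control wells and 100% = positive control rescue; higher means more ATP so stronger rescue from cytokine killing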
PP5 inh: inhibitors of human protein phosphatase 5 (PP5) | P53041 | purified PP5c, OMFP substrate fluorescence | inhibition, % at 6.7 µM | 320,000 compounds, 0.18% hits;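 active means inhibition above the campaign's mean inhibition across all tested compounds plus 3 SD, cut at about 9.5% in these data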;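 further: 0% = DMSO only and 100% = 100 µM cantharidin control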
PP1 inh: blocks human PP1-alpha phosphatase, a PP5 counter-screen; P62136; 320,000 compounds, 0.9% hits; inhibition, % at 6.7 µM; purified PP1alpha, OMFP fluorescence;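 active means inhibition above the mean inhibition of all tested compounds plus 3 SD, computed separately for each screening campaign, cut at about 15% in these data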
Target sequence (P62136 whole entry, looked up): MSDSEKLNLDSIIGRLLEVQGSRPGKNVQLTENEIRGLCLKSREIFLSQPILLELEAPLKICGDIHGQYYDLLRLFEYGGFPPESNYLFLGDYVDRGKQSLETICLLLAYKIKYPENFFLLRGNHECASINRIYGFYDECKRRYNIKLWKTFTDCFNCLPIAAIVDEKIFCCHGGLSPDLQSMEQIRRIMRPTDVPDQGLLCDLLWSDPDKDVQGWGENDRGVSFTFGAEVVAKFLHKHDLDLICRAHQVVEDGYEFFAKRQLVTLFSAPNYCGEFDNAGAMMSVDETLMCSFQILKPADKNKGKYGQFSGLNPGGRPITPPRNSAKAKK
SKKanGAS inh: inhibitors of SKKanGAS S. pyogenes growth in kanamycin (SK-promoter or general growth effect). inhibition, % at 7.5 µM. 300,000 compounds, 1.3% hits. BacTiter-Glo, 6 h. AID 1662;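 active means mean replicate score, as percent of positive control median, at least 50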;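 further: strain carries kanamycin resistance gene driven by streptokinase promoter and grows in 40 µg/ml kanamycin; loss of luminescence reflects streptokinase promoter inhibition or plain growth inhibition; 0% = median of DMSO wells and 100% = positive control at its reference dose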
CSC inhib: blocks cancer stem cells. inhibition, % at 7.5 µM. 300,000 compounds, 1.1% hits. cancer stem cell-like cells viability, luminescence. AID 2717; in the data active means inhibition above about 75%; tested in HMLE shEcad cells
An asterisk follows results filed as active; . = no result shown.

SMILES	Beta apoptosis	PP5 inh	PP1 inh	SKKanGAS inh	CSC inhib
c1ccc2nc(-c3nc4ccccc4[nH]3)ccc2c1	42.7	-0.5	-2.1	13.9	76.1*
O=S(=O)(/N=C/c1ccccc1O)c1cccs1	.	0.2	-4.3	0.7	.
CN(C)c1ccc(/C=N/NC(=O)CN2CCN(c3ccc(F)cc3)CC2)cc1	.	-1.8	-3.2	-0.5	-18.7
CC(=O)Nc1ccc(NC(=O)CSc2ncc(C(=O)Nc3ccc(F)cc3)c(=O)n2C)cc1	5.4	0.6	3.0	18.6	30.5
CCOC(=O)Cc1csc(NC(=O)c2cc(C)cc(C)c2)n1	-1.4	-2.0	-0.2	0.3	-0.8
CN(C)CCOc1ccc(C(C)(C)c2ccccc2)cc1	-2.0	0.2	-1.0	0.8	146.2*
COc1ccc(C2/C(=C(/O)c3ccc(C)cc3)C(=O)C(=O)N2c2ccccn2)cc1OC (stereo not given)	3.7	-1.0	3.8	7.9	2.4
C=C(C(=O)Oc1ccccc1C(C)(C)C)c1ccccc1	7.1	1.9	-1.1	.	103.3*
COCC(=O)Nc1nc(-c2ccc(C)cc2)c(C)s1	1.2	1.8	-3.4	-0.5	-19.8
O=C(c1nc2ccc(Cl)cn2c1CN1CCC(CO)CC1)N1CCc2ccccc2C1	.	1.6	-3.3	52.2*	-13.0
COC(=O)c1ccc(Cn2nnc3c(=O)[nH]c(C4CCCN(S(=O)(=O)c5ccc(C)cc5)C4)nc32)cc1 (stereo not given)	.	0.8	-1.5	2.4	.
Cc1ccc(S(=O)(=O)N2CCC(C(=O)Nc3ccc(C(C)C)cc3)CC2)cc1	10.0	5.2	3.8	.	75.4*
COC(=O)c1c(NC(=O)CN2CCC3(O)CCCCC3C2c2cc(OC)ccc2OC)sc(C)c1C (stereo not given)	-6.1	1.9	8.5	19.3	16.1
CCOC(=O)c1c(NC(=O)c2cc(-c3ccc(Cl)s3)nc3ccccc23)sc(C(N)=O)c1C	76.5*	-0.2	1.5	1.5	14.3
COc1ccccc1NC(=O)CN(c1ccc(C23CC4CC(CC(C4)C2)C3)cc1)S(C)(=O)=O	100.5*	9.1	-0.2	8.1	25.7
Cc1cccc(OCC(=O)NCC(=O)N/N=C/c2cc(Br)cc(Br)c2O)c1	55.0	0.2	11.7	61.1*	27.8
CCCCN(CC)S(=O)(=O)c1ccc(C(=O)N(CCCN(C)C)c2nc3cc(C)cc(C)c3s2)cc1	43.3	2.5	4.4	-2.2	98.7*
Cc1nn(-c2ccccc2)c(Cl)c1C1C(C#N)=C(N)OC2=C1C(=O)CC(C)(C)C2 (stereo not given)	-0.3	0.2	4.6	84.9*	35.1
CCn1c(=O)c(C(=O)NNC(=O)c2cccc(Cl)c2)c(O)c2ccccc21	11.0	-1.2	5.8	102.6*	.
CC(=O)CSc1ccc(-c2nc3cc(C)c(C)cc3[nH]2)cn1	5.7	-0.6	-2.8	-4.0	15.5
CCOc1ccc(NC(=O)CN(C)C(=O)C2CC(=O)N(c3ccc4c(c3)OCCO4)C2)cc1OCC (stereo not given)	-1.4	-1.1	5.4	51.9*	-5.7
O=C(COC(=O)CCC(=O)c1cccs1)NC1CC1	-8.1	-2.6	4.2	-1.5	1.7
O=C(NCC1CCCO1)C1CCN(C2CCN(C3CCCCCC3)CC2)CC1 (stereo not given)	0.9	0.0	-6.6	-10.4	-4.5
COc1cc(NS(=O)(=O)c2ccc(NC(=S)NC(=O)/C=C/c3ccc(OC)c(OC)c3)cc2)ncn1	1.2	-0.5	0.4	4.4	-8.9
O=C(COc1ccccc1)Nc1nnc(-c2ccc(Cl)s2)o1	-4.3	0.7	19.4*	8.4	0.5
CN(CC(=O)Nc1cccc(F)c1)C(=O)c1cccnc1Sc1ccc(Cl)cc1	-0.5	2.5	-0.2	-6.0	-3.5
O=C(c1nc2ccc(Cl)cn2c1CN1CCCC1)N1CCc2ccccc2C1	3.3	2.7	7.6	1.8	1.1
C1CCC(C(CC2CCCCN2)C2CCCCC2)CC1 (stereo not given)	90.4*	1.1	1.4	14.5	99.4*
c1csc(-c2csc3nc(CN4CCOCC4)nc(NCc4ccc5c(c4)OCO5)c23)c1	11.4	1.1	3.9	57.2*	37.9
